Screening data from PubChem BioAssay.
hDAT+cocaine – human DAT dopamine uptake with cocaine, either direction. Q01959. LLC-PK1 hDAT cells, [14C]-dopamine uptake with cocaine IC80; actives deviate in either direction. B-score at 10 µM. hit rate 1.3% among 110,000;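 active = Z score or B-score, a plate-position-corrected score, falls beyond the plate's 99.7% confidence bounds, in either direction; inactive = both scores lie inside the 99.7% bounds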
FAK blocker – blocks human focal adhesion kinase activity; Q05397; biochemical FAK kinase activity assay; inhibition, %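 (tested at 7 µM)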; hit rate 0.84% among 97,000; AID 727; in the data active = inhibition above about 19%
Pyk2 oligo antag – blocks oligomerization of human Pyk2 in cells; Q293 cells, Pyk2 FERM NanoBiT luminescence; stronger effect = lower value; z-score (the deposit names both 25 µM and 10 µM); hit rate 0.83% among 99,000; AID 1347419;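 active = Z-score of -3 or lower, scaled per plate to the spread of control and sample wells; inactive = z-score above -3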;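 also: negative z-score means lost luminescence so less FERM oligomerization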
Target sequence (Q14289 whole entry, looked up): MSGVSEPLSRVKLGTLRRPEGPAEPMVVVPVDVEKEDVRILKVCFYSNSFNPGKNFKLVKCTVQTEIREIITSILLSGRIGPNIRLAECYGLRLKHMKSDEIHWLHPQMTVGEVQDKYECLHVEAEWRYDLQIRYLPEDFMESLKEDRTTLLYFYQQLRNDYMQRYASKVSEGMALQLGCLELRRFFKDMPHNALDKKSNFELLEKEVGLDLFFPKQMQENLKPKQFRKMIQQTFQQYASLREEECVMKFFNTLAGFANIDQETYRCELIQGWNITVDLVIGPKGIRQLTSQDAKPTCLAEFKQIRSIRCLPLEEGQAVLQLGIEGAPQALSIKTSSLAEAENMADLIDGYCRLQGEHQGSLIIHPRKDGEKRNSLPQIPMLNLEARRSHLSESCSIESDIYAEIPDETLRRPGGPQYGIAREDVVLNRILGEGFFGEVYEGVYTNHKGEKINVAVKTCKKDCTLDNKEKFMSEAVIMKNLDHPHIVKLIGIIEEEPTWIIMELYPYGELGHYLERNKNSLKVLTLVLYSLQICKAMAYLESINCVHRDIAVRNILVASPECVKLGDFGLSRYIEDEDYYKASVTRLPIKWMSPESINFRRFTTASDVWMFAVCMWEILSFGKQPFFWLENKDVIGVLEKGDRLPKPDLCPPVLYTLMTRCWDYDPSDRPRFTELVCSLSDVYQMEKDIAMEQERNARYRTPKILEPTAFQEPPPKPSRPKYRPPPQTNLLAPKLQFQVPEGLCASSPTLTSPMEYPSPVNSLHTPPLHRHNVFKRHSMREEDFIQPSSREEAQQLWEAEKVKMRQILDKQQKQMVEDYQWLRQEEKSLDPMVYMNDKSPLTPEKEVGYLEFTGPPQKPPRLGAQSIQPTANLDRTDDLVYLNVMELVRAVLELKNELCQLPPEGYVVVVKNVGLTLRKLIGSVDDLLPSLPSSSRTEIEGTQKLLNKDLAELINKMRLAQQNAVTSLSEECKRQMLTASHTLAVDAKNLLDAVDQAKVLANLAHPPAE
CD11b adhes enh – enhancers of human CD11b/CD18 binding to fibrinogen; P05107+P11215; hit rate 0.07% among 93,000; activation, % at 10 µM; AID 1499; K562 CD11b/CD18 adhesion to fibrinogen, ATPlite luminescence;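 active = 10 µM primary screen giving 50% or more activity, confirmed by 40% or more on retest at that dose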
Mac1 fbg inh – inhibitors of human CD11b/CD18 binding to fibrinogen; hit rate 0.54% among 93,000; K562 CD11b/CD18 adhesion to fibrinogen, ATPlite luminescence; Mn2+ added to activate the integrin; inhibition, % at 10 µM;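 active = primary inhibition of 50% or more at 10 µM, then 40% or more on retest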
D1 mod – D1 dopamine receptor (human) allosteric modulation. P21728. B-score at 10 µM. HEK293 D1, CRE-luciferase, dopamine EC30 potentiation; actives deviate in either direction. hit rate 5.9% among 58,000;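 active = luminescence count or its row- and column-corrected plate score outside the 99.7% band of the plate's sample wells, on either side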
D1 PAM confirm – D1 receptor (human) allosteric modulation, confirmed. shares compounds with D1 mod. HEK293 D1 CRE-luciferase, dopamine EC30 potentiation; stronger effect = higher value. luminescence at 10 µM. hit rate 88% among 2,200. AID 642;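 active = luminescence in either of two replicates above the same-plate mean plus 3 SD of the low-dose dopamine control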
D1 ag no DA – D1 (human) signaling in absence of dopamine; shares compounds with D1 mod; HEK293 D1 CRE-luciferase, luminescence, no dopamine; stronger effect = higher value; luminescence at 10 µM; hit rate 0.8% among 1,900; AID 646; in the data active = luminescence above about 3900
Isoprot counter – isoproterenol response counter-screen activity for D1 modulators. AID 647. shares compounds with D1 mod. HEK293 D1 CRE-luciferase, isoproterenol EC30 counter-screen. calls only at 10 µM. hit rate 63% among 2,200;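 active = luminescence in either replicate above plate mean of wells with a partly effective reference agonist dose plus 3 SD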;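 also: isoproterenol raises cAMP through native beta-adrenoceptor Gs so signal bypasses D1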
Numbers stand for hits; . = inactive; / = no result shown; + = active, no number. Only a selection was taken, and hits are over-represented in it overall.

SMILES | hDAT+cocaine | FAK blocker | Pyk2 oligo antag | CD11b adhes enh | Mac1 fbg inh | D1 mod | D1 PAM confirm | D1 ag no DA | Isoprot counter
C=CCn1c(=O)c2c3c(sc2n2c(Nc4ccc(OC)cc4)nnc12)CCCC3 | . | . | . | . | . | . | / | / | /
C=CCn1cc(C(=O)NCc2cccnc2)c(=O)c2cc(S(=O)(=O)N(CC)CC)ccc21 | . | . | / | . | . | 2.8 | 9940 | . | +
COc1ccc(-n2c(SCC(N)=O)nc3nc4c(cc3c2=O)COC(C)(C)C4)cc1 | / | . | . | . | . | / | / | / | /
CCn1cc(C(=O)NCc2ccccc2OC)c(=O)c2cc(S(=O)(=O)N(C)C)ccc21 | . | / | / | . | . | 7.8 | 13952 | . | +
Cn1nnnc1SCC(=O)Nc1nc(-c2ccccc2)c(-c2ccccc2)o1 | . | . | . | . | . | 3.75 | 9488 | . | .
CCC(Oc1nc2ccccc2nc1-c1ccccc1NC(C)=O)C(=O)c1ccccc1 (configuration not stated) | . | . | . | / | / | / | / | / | /
COc1ccc(CCNC(=O)C2CC(c3cc(C(F)(F)F)cc(C(F)(F)F)c3)=NO2)cc1 (configuration not stated) | . | / | / | / | / | / | / | / | /
O=S(=O)(c1ccc(SCCO)nc1)N1CCCC1 | . | . | . | . | . | . | / | / | /
CC(C)(Oc1ccc(Cl)cc1)C(=O)N/N=C/c1cn[nH]c1-c1ccccc1 | . | . | . | . | . | / | / | / | /
COc1ccc(-c2nnc(SCC(=O)N3CCCc4ccccc43)o2)cc1OC | . | . | . | / | / | 16 | 19988 | . | +
COc1ccc(S(=O)(=O)N2CCCCCC2)cc1C(=O)OCc1c(C)noc1C | . | . | . | . | . | 4.27 | 9164 | . | +
COc1cc(OC)cc(C(=O)N2c3ccc(F)cc3CCC2C)c1 (configuration not stated) | . | . | . | . | . | . | / | / | /
Cc1ccc(-n2c(=O)[nH]c3c(C(N)=O)nc(CC(C)C)nc32)cc1 | . | . | . | . | . | 7.8 | 20900 | . | +
CN(CCOc1ccccc1)S(=O)(=O)c1ccc2oc3ccccc3c2c1 | . | . | . | . | . | / | / | / | /
CC(=O)Nc1cccc(NC(=O)C2CCCN2C(=O)Nc2ccccc2C)c1 (configuration not stated) | . | . | . | . | . | . | / | / | /
C=CCNC(=O)c1ccccc1NC(=O)c1ccccc1 | . | . | . | . | . | 8.29 | 16308 | . | .
CC(C)C1Cc2c(C#N)c(N)n(C)c(=S)c2CO1 (configuration not stated) | . | . | . | . | . | 9.78 | 11952 | . | +
CN(C)c1nc(N)nc(CSc2n[nH]c(-c3ccccc3)n2)n1 | . | . | . | . | . | 7.84 | 9244 | . | +
Cc1cc(Cl)ccc1OC(C)C(=O)Nc1ccc(S(=O)(=O)Nc2cnc3ccccc3n2)cc1 (configuration not stated) | . | . | . | / | / | / | / | / | /
CC1(c2nnc(-c3ccncc3)o2)CC(c2cccc(Cl)c2)=NO1 (configuration not stated) | . | / | / | / | / | / | / | / | /
CCCc1cc(SCC(=O)Nc2c(C)n(C)n(-c3ccccc3)c2=O)n2c(nc3ccccc32)c1C#N | . | . | / | . | . | / | / | / | /
COc1ccc(-c2cc(C(=O)N3CCN(c4ccccc4)CC3)c3ccccc3n2)cc1OC | . | . | . | . | . | / | / | / | /
CC(C)Cn1c(=O)c2c(c3ccccc31)OC(C)C(=O)N2 (configuration not stated) | . | . | . | / | / | 4.2 | 7512 | . | .
c1ccc(Cn2c(NCc3ccco3)nc3ccccc32)cc1 | . | . | . | . | . | 12 | 14512 | . | .
CCN(c1ccc(NC(=O)CN2C(=O)NC3(CCOc4ccccc43)C2=O)cc1)C(C)C (configuration not stated) | . | . | . | . | . | / | / | / | /
SMILES | hDAT+cocaine | FAK blocker | Pyk2 oligo antag | CD11b adhes enh | Mac1 fbg inh | D1 mod | D1 PAM confirm | D1 ag no DA | Isoprot counter
COc1ccc(C(=O)CSc2cc(C)nc3nc(C)nn23)cc1OC | . | / | . | . | . | 5.1 | 9832 | / | +
O=C1COc2ccc(-c3csc(=Nc4ccc(OC(F)F)cc4)n3CC3CCCO3)cc2N1 (configuration not stated) | . | . | . | / | / | / | / | / | /
O=C(O)c1ccc(-c2ccc(O)c(F)c2)cc1 | . | . | / | . | . | 5.9 | 7760 | . | +
COc1ccc(CN2CCN(C(=O)c3ccco3)CC2)cc1 | . | . | . | . | . | 4.08 | . | . | .
CCOC(=O)CCN(Cc1cccs1)S(=O)(=O)c1ccc(F)cc1 | . | . | . | . | . | . | / | / | /
CCOC(=O)C1CCN(C(=O)c2ccco2)CC1 | . | . | . | . | . | 4.4 | . | . | .
CCN(CC)CCNCc1ccc(-c2ccc(Cl)cc2)o1 | . | / | . | . | . | . | / | / | /
COc1ccc(N/C=C2\CCOC2=O)cc1 | . | / | . | . | . | 3.16 | . | . | .
O=C1CC(N2CCN(Cc3ccc4c(c3)OCO4)CC2)C(=O)N1CCc1ccccc1 (configuration not stated) | . | / | . | . | . | 2.53 | . | . | .
CCNc1sc(C(=O)c2cccs2)c(N)c1C#N | . | . | . | . | . | 18 | 22348 | . | +
Cc1ccc2nc(NCC(=O)O)nc(-c3ccccc3)c2c1 | . | . | . | / | / | / | / | / | /
NC(=O)c1c(NC(=O)CSc2nnc(-c3ccco3)n2-c2ccccc2)sc2c1CCC2 | . | / | . | . | . | 4.8 | 10124 | . | .
COc1cccc(CNc2ccc(S(=O)(=O)Nc3nccs3)cc2)c1O | . | . | . | . | . | 12.2 | 14616 | . | +
CCNc1ccc2c(Cl)cc(=O)oc2c1 | / | . | / | . | . | . | / | / | /
CCN(CC(=O)NC(C)(C)C)C(=O)CCl | / | / | / | . | . | / | / | / | /
COc1ccc(C(=O)Oc2cccnc2)cc1OC | . | . | . | . | . | 8.6 | 20932 | . | +
Cc1cccc(NC(=S)NC(=O)/C=C/c2ccco2)n1 | . | . | . | . | . | / | / | / | /
COC(=O)c1ccc(S(=O)(=O)NCCSc2nnc3c4ccccc4n(C)c3n2)cc1 | . | / | . | . | . | . | / | / | /
CCn1cc(C(=O)NCc2ccc(Cl)cc2)c(=O)c2cc(S(=O)(=O)N3CCOCC3)ccc21 | . | / | / | . | . | . | / | / | /
O=C(COC(=O)C1CC1)NCc1ccccc1Cl | . | . | . | . | . | / | / | / | /
COc1ccc(-c2nnc(SCC#CCO)o2)cc1OC | . | . | . | . | . | 15 | 16500 | . | +
COc1ccc(-c2c3c(=O)n(C)c(=O)n(C)c3cn2C2CCCCC2)cc1 | . | . | . | . | . | 7.7 | 15660 | . | +
COc1ccc(CCn2c(N)cc(=O)[nH]c2=S)cc1OC | . | . | . | . | . | 11 | 16604 | . | +
CCCC(=O)C1=C(O)C(C(=O)OC)C(C)(C)CC1=Nc1ccccc1 (configuration not stated) | . | . | . | . | . | . | / | / | /
CCCC(C)NC(=O)COc1ccc(Sc2ccc(OCC(=O)NC(C)CCC)cc2)cc1 (configuration not stated) | / | / | / | . | . | / | / | / | /
